Assay results from the supplement of paper PMC7366291.
Structures can show the parent of a compound that is named as a salt. ± gives the standard deviation or the standard deviation of the averaged measurements.

Columns and labels:
Conditions in all cases: 25 µM; exposure: 24-48 hpf
[1] = test system: Danio rerio Tg(wt1b:EGFP) embryo, pronephros; experiment: glomerular separation, fold change vs DMSO control; higher = glomeruli further apart (abnormal)
Method in brief: (§1)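 Dechorionated Tg(wt1b:EGFP) zebrafish embryos were kept from 24 to 48 hpf at 28.5°C in HEPES-buffered E3 containing 0.003% PTU, 0.5% DMSO and 25 μM compound. The pronephroi were then imaged from the dorsal side in agarose-filled 96-well plates at 470 nm with 10 z-slices, and 16 reference points were placed by hand on maximum projections in Fiji so that a macro could calculate distances and angles. Values lying more than 2 SD from the mean of a feature were discarded. Every feature is given as a fold change against the mean of DMSO-treated embryos from the same day.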

[2] = test system: Danio rerio Tg(wt1b:EGFP) embryo, pronephros; experiment: glomerular width (mean of left and right), fold change vs DMSO control; higher = wider glomerulus
Method in brief: as §1

[3] = test system: Danio rerio Tg(wt1b:EGFP) embryo, pronephros; experiment: fraction of imaged embryos annotated as normal kidney; higher = less nephrotoxic; extreme values may be limits of the assay
Method in brief: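 From 24 to 48 hpf at 28.5°C, dechorionated Tg(wt1b:EGFP) zebrafish embryos in 12-well plates were kept in 5 mM HEPES-buffered E3 with 0.003% PTU, 0.5% DMSO and 25 μM compound. Pronephroi were imaged by widefield fluorescence at 470 nm and judged by eye from maximum projections. Reported is the proportion of embryos per treatment in the normal-kidney category.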

[4] = test system: Danio rerio Tg(wt1b:EGFP) embryo, pronephros; experiment: pronephric angle neck segment to proximal convoluted tubule (mean of left and right), fold change vs DMSO control; higher = larger pronephric angle
Method in brief: as §1

Row | SMILES | glomerular separation [1] | glomerular width [2] | fraction of imaged embryos annotated as normal kidney [3] | pronephric angle neck segment [4]
1 | COc1ccccc1N1CCN(CC(O)COc2cccc3ccccc23)CC1 (configuration not stated) [Naftopidil dihydrochloride] | 0.922 ± 0.42 | 0.983 ± 0.024 | 0.833 | 0.966 ± 0.034
2 | CC(C)OC(=O)C(C)(C)Oc1ccc(C(=O)c2ccc(Cl)cc2)cc1 [Fenofibrate] | 6.84 ± 3.3 | 0.648 ± 0.076 | 0 | 1.801 ± 0.0082
3 | O=C(O)c1cc(=O)c2c(OCC(O)COc3cccc4oc(C(=O)O)cc(=O)c34)cccc2o1 [Cromolyn disodium salt] | 0.753 ± 0.22 | 1.08 ± 0.011 | 0.909 | 1.0048 ± 0.00061
4 | CNCCc1ccccn1 [Betahistine mesylate] | 0.815 ± 0.39 | 1.06 ± 0.034 | 0.833 | 0.9697 ± 0.0079
5 | CC(C)(CO)C(O)C(=O)NCCCO (configuration not stated) [Panthenol (D)] | 0.954 ± 0.35 | 1.001 ± 0.0062 | 0.75 | 1.008 ± 0.005
6 | C[C@@H]1NC(=O)NC1=O [Methylhydantoin-5-(L)] | 0.772 ± 0.24 | 0.967 ± 0.048 | 1 | 0.995 ± 0.031
7 | NCCCC(O)(P(=O)(O)O)P(=O)(O)O [Alendronate sodium] | 0.796 ± 0.25 | 0.984 ± 0.03 | 0.833 | 1 ± 0.041
8 | COc1ccc2c(c1)N(C[C@H](C)CN(C)C)c1ccccc1S2 [Methotrimeprazine maleat salt] | 1.16 ± 0.65 | 0.993 ± 0.037 | 0.909 | 1.02 ± 0.016
9 | COC1=CC(=O)C[C@@H](C)[C@]12Oc1c(Cl)c(OC)cc(OC)c1C2=O [Griseofulvin] | 0.952 ± 0.29 | 1 ± 0.023 | 0.917 | 0.947 ± 0.01
10 | CCOC(=O)O[C@]1(C(=O)OCCl)CC[C@H]2[C@@H]3CCC4=CC(=O)C=C[C@]4(C)[C@H]3[C@@H](O)C[C@@]21C [Loteprednol etabonate] | 1.27 ± 0.56 | 0.884 ± 0.029 | 0.833 | 1.09 ± 0.042
11 | CN(C)C(=O)C(CCN1CCC(O)(c2ccc(Cl)cc2)CC1)(c1ccccc1)c1ccccc1 [Loperamide hydrochloride] | 1.07 ± 0.32 | 1.04 ± 0.12 | 0.667 | 1.03 ± 0.065
12 | CNCC(O)c1ccc(OC(=O)C(C)(C)C)c(OC(=O)C(C)(C)C)c1 (configuration not stated) [Dipivefrin hydrochloride] | 0.794 ± 0.16 | 1.04 ± 0.036 | 0.833 | 1.03 ± 0.081
13 | Cc1cnc(C(=O)O)c[n+]1[O-] [Acipimox] | 1.01 ± 0.23 | 1.015 ± 0.0095 | 1 | 0.94922 ± 0.00089
14 | COCCCOc1ccnc(C[S+]([O-])c2nc3ccccc3[nH]2)c1C (configuration not stated) [Rabeprazole Sodium salt] | 0.694 ± 0.27 | 1.01 ± 0.019 | 0.75 | 1.11 ± 0.019
15 | NC(Cc1cc(I)c(Oc2cc(I)c(O)c(I)c2)c(I)c1)C(=O)O (configuration not stated) [Thyroxine (L)] | 1.12 ± 0.3 | 1.07 ± 0.046 | 0.75 | 1.02 ± 0.029
16 | CCCCOC(=O)c1ccc(O)cc1 [Butylparaben] | 1.67 ± 0.4 | 0.994 ± 0.022 | 0.5 | 1.11 ± 0.038
17 | c1ccc2c(c1)CCCC2C1=NCCN1 (configuration not stated) [Tetrahydrozoline hydrochloride] | 0.793 ± 0.31 | 1.06 ± 0.027 | 1 | 0.98 ± 0.042
18 | CN1C(C)(C)CCCC1(C)C [Pempidine tartrate] | 0.75 ± 0.25 | 1 ± 0.032 | 0.833 | 1.02 ± 0.068
19 | CN1CCC(=C2c3ccccc3CCc3cccnc32)CC1 [Azatadine maleate] | 1.11 ± 0.32 | 0.9513 ± 0.00027 | 1 | 0.99 ± 0.037
20 | C[N+](C)(CCOc1ccccc1)Cc1ccccc1.O=C([O-])c1cc2ccccc2cc1O [Bephenium hydroxynaphthoate] | 2.05 ± 0.8 | 0.9959 ± 0.0015 | 0.583 | 1.17 ± 0.053
21 | OCCN1CCN(CCCN2c3ccccc3C=Cc3ccccc32)CC1 [Opipramol dihydrochloride] | 0.662 ± 0.23 | 1.1 ± 0.043 | 0.75 | 1.02 ± 0.076
22 | Cc1nc2n(c(=O)c1CCN1CCC(c3noc4cc(F)ccc34)CC1)CCCC2 [Risperidone] | 0.741 ± 0.16 | 1.04 ± 0.043 | 1 | 0.974 ± 0.021
23 | CN1CCN(CCCN2c3ccccc3Sc3ccc(C(F)(F)F)cc32)CC1 [Trifluoperazine dihydrochloride] | 1.22 ± 0.54 | 0.953 ± 0.015 | 0.833 | 0.9555 ± 0.0078
24 | COc1cc(C(=O)N2CCOCC2)cc(OC)c1OC [Trimetozine] | 1.03 ± 0.47 | 0.984 ± 0.065 | 0.917 | 1.01 ± 0.06
25 | CO[C@H]1/C=C/O[C@@]2(C)Oc3c(C)c(O)c4c(c3C2=O)C2=NC3(CCN(CC(C)C)CC3)NC2=C(NC(=O)/C(C)=C\C=C\[C@H](C)[C@H](O)[C@@H](C)[C@@H](O)[C@@H](C)[C@H](OC(C)=O)[C@@H]1C)C4=O [Rifabutin] | 1.4 ± 0.24 | 0.94 ± 0.1 | 0.583 | 1.06 ± 0.011
26 | CN(Cc1cnc2nc(N)nc(N)c2n1)c1ccc(C(=O)N[C@@H](CCC(=O)O)C(=O)O)cc1 [Methotrexate] | 1.19 ± 0.59 | 1.0099 ± 0.0002 | 0.917 | 0.978 ± 0.014
27 | O=P(O)(O)C(O)(Cn1ccnc1)P(=O)(O)O [Zoledronic acid hydrate] | 1.2 ± 0.37 | 1.04 ± 0.015 | 1 | 0.989 ± 0.0085
28 | CC(C)[C@H](N)C(=O)OCCOCn1cnc2c(=O)nc(N)[nH]c21 [Valacyclovir hydrochloride] | 0.851 ± 0.28 | 1 ± 0.066 | 0.917 | 0.955 ± 0.044
